Screen size: about 69,000 compounds; about 8,600 (12%) showed an effect of 50% or more. Many of the other results were omitted from the sample, so strong results are more common in it than they were.
Tested on: Plasmodium berghei
Assay: Screen against P. berghei liver stage (PbLuc), transformed with Luciferase, at 10uM
Type: functional, HepG2
Conditions: tested at 10 uM

SMILES	INHIBITION [%]
CNC(=O)c1cccc(C2CNCCN2C(=O)c2cccc(F)c2)c1 (stereo not given)	44.8
COc1ccc(-c2nnc(C(C)N3CCC4(CC3)OCCO4)o2)cc1 (stereo not given)	69.3
Cc1ccsc1-c1cccc(-c2ccn(CC3CCNC3)n2)c1 (stereo not given)	72.6
NC(=O)c1cc(C2CCCN(Cc3ccc4c(c3)OCCO4)C2)n[nH]1 (stereo not given)	11.8
COCC(=O)N1C[C@H]2CNC[C@@]2(C(=O)NCc2snnc2C)C1	-21.8
COc1cc(C(F)(F)F)sc1C(=O)O	20.8
N#Cc1c(F)cccc1N1CCCC(C(=O)Nc2nccs2)C1 (stereo not given)	-1.85
Cc1c[nH]c(C2COCCN2S(=O)(=O)c2cn[nH]c2)n1 (stereo not given)	-8.12
CC(=O)N1CCC(c2[nH]ncc2S(C)(=O)=O)CC1	4.41
CN1C[C@H]2CNC[C@@]2(C(=O)NC2CCN(c3ncccc3C#N)CC2)C1	36.6
Cc1ccc2c(c1)OC1(NC2=O)C(=O)N(C)c2ccccc21 (stereo not given)	31.6
CC(=O)NCC(=O)N1Cc2nccn2CC(CN2CCCC2)C1 (stereo not given)	28.4
COc1ccc2c(ccn2CC(=O)Nc2n[nH]c(CC(C)C)n2)c1	16
CO[C@H]1CN(C(=O)c2ccc3c(c2)OCO3)[C@@H]2COC[C@H]12	1.48
COc1cc(CNCCc2cnn(C)c2)cc2c1OCO2	-3.75
O=C(C1CCCC1)N1C[C@@H]2CCN(c3cccnc3)C[C@@H]2C1	54.4
Cc1cnn(-c2cccc(N3CCN(c4cc(C)nc(C)n4)CC3)n2)c1	85.5
CSCC[C@@H]1CN2CCC[C@H]2CN1Cc1coc2ccc(Cl)cc2c1=O	7.11
Cc1nc2[nH]cnc(NCCN3CCCC3)c-2n1	29.7
CCc1nc(C2CCCN(C(=O)CC3CCOCC3)C2)no1 (stereo not given)	-2.19
CS(=O)(=O)N1C[C@H](NC(=O)c2ccno2)[C@@H]2OCCC[C@@H]21	38.5
Cc1nc(CN(C)C2CCCN(c3cccnn3)C2)nc2ccccc12 (stereo not given)	47
Cn1nc(C2CCCN2)c2c(C(=O)NC3CC3)cc(C3CC3)nc21 (stereo not given)	40
O=c1[nH]c2cn(-c3cccc(F)c3)c(=O)n2[nH]1	48
COc1cccc(CN2CC[C@H](c3nnc(-c4ccco4)o3)C2)c1	-26.1
O=C(N1CCCC1)N1Cc2nccn2CC(Cn2ncccc2=O)C1 (stereo not given)	32.2
O=C(NCCCO)c1nnsc1-c1ccccc1	46.6
Cc1ccc(C2(CN3CCN(Cc4cncn4C)CC3)CC2)cc1	-32.7

SMILES	INHIBITION [%]
COCCN1C(=O)CCC12CCN(C(=O)CC1CC1)CC2	21.6
CN(C)c1ccc(CNC(=O)Nc2ccc(S(C)(=O)=O)nc2)cc1	-24.75
CCN(Cc1ccco1)C(C)c1nc(C(C)C)no1 (stereo not given)	-165
O=C1Nc2ccccc2/C1=C1\CCCN1	43.4
CCCc1cnc(C)nc1N1CCC(Cc2cccc(C(N)=O)c2)C1 (stereo not given)	52.2
COc1ccccc1C(=O)N1CCC(O)(c2cccc(C)c2C)CC1	24.2
Cc1ncccc1O[C@H]1CCN(C(=O)Cc2cccs2)CC[C@@H]1O	42.9
CC(C)[C@H](NS(C)(=O)=O)C(=O)NCc1cc(-c2ccccc2)n[nH]1	33.7
CCc1nn(C)c(Cl)c1CN1CCCC2(C1)CN(C)C(=O)O2 (stereo not given)	14.9
CN1CCCC(CCC(=O)N2CCc3[nH]c(-c4ccccc4)nc3C2)C1 (stereo not given)	23
c1ccc(-c2nc(CN3CCOC(Cn4cccn4)C3)co2)cc1 (stereo not given)	22.3
CN(CCO)c1ncc(-c2ccc(NC(=O)[C@@H]3CCCCN3)cc2)cn1	-4.82
O=C(CC1COCCN1S(=O)(=O)c1ccccc1)NCc1ccccn1 (stereo not given)	68.5
O=C(CCNC(=O)c1ccoc1)Nc1ccccc1F	21.9
Cc1ccsc1C(=O)N1CCc2ncc(CN(C)C)n2CC1	62.9
Cn1c(Cn2ccnc2)nnc1C1CCN(C(=O)c2ccccn2)CC1	5.41
Cc1oc(C)c(C(=O)N2CCN(Cc3cscn3)CC2)c1C	-63.3
Cc1cc(C(=O)N2CCCC3(C=Cc4ccccc4O3)CC2)cc(=O)[nH]1 (stereo not given)	-155
Cc1cc(CN2CCN(C(=O)NC(C)c3cccnc3)CC2)no1 (stereo not given)	7.15
CC(C)c1noc(CCC(=O)N2CCN(Cc3ccncc3)CC2)n1	37.9
CN1CCOC(C(=O)Nc2nc(-c3ccc4c(c3)CCC4)n[nH]2)C1 (stereo not given)	32.4
CNC(=O)Cc1ccc(-n2ccnc2-c2ccc(C(=O)O)s2)cc1	51.2
CCn1c(SCC(N)=O)nnc1C(C)NC(=O)c1ccc(Cl)cc1 (stereo not given)	31.6
CNC(=O)C1CCN(c2ncnc3c2CCN(C(=O)C2CC2)C3)C1 (stereo not given)	57.8
COCCN1CCC2(CC1)CC(NC(=O)COC)c1ccccc1O2 (stereo not given)	-13.4
CCCN1CCCN(S(=O)(=O)c2cnc3onc(C)c3c2)CC1	56.7
CCC[C@@H]1CN(c2ncnc3sccc23)C[C@H]1C(=O)O	-7.98
